ALR H2O2 inh: inhibitors of human ALR sulfhydryl oxidase, primary screen, biochemical, H2O2 detection, HRP-luminol luminescence, single point; FAD-linked sulfhydryl oxidase ALR (Homo sapiens), P55789; purified ALR, DTT oxidation; inhibition, % (concentration not given with the values); 290,000 tested, 3.8% active;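 active = mean replicate inhibition above about 79%, with every replicate also reaching it, limit read from the data; inconclusive = only one of the two criteria met; inactive = mean below limit and not every replicate reaching it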
Target sequence (P55789 whole entry, looked up): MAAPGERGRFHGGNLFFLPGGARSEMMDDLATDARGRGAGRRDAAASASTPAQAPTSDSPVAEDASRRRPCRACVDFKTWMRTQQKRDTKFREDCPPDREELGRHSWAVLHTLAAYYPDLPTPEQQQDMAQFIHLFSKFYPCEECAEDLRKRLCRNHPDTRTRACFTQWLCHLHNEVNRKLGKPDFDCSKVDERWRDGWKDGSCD
Mot1-301 SUMO: yeast Mot1-301 growth rescue at high temperature, primary screen, SUMOylation pathway inhibitor project, S. cerevisiae, ATP luminescence, 38.5C; 320,000 tested, 1% active; AID 2716, 2010; growth rescue, % at 18.8 µM; S. cerevisiae Mot1-301 growth rescue; percent above DMSO median, 100 means doubled;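 active = every valid replicate shows activation above 250% relative to neutral control wells; inactive = the rest, any valid replicate at or below 250%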;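 also: OY570 slx delta 5 strain wells were the positive control but not used for scaling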
HIF activator: HIF pathway transcriptional activators, primary screen, cell-based, U2OS HRE-luciferase, luminescence; U2OS HRE-luciferase reporter; normalized: DMSO 0%, desferrioxamine 100%; activation, % at 7.5 µM (by protocol); 300,000 tested, 0.32% active; AID 1910, 2009;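 active = mean activation of at least 10% of the iron chelator positive control signal, with at least half of replicates also reaching 10%; inconclusive = mean and replicate majority disagree about reaching 10%; inactive = mean and most replicates under 10%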
AI-2 QS modul: Vibrio harveyi AI-2 quorum sensing modulators, primary screen, JMH597 strain, luminescence/OD600 ratio. Vibrio harveyi JMH597 AI-2 luminescence/OD600 ratio, 9 h; active compounds read low; strain lacks LuxN and CqsS sensors; 0 = neutral-control median. activity change, % at 7.5 µM. 300,000 tested, 0.4% active. AID 2094, 2009; in the data active = activity change below about -75%, passing the limit was not always enough; inconclusive = no clear call, values can overlap the other calls;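 also: luminescence divided by OD600 gain over 9 h not by final OD600 alone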
Active calls of the source: *; ? = inconclusive; / = no result shown. An excerpt weighted towards active compounds, which were near 4.8% of everything screened.

SMILES	ALR H2O2 inh	Mot1-301 SUMO	HIF activator	AI-2 QS modul
Cc1nc2ccc(-c3ccccc3)cc2o1	96*	-11	1	16
COc1ccc(/C=C2\SC(=S)N(C(C)C(=O)NC3C=CS(=O)(=O)C3)C2=O)cc1 (stereo unspecified)	98*	-1	1	8
O=C(N/N=C/c1ccc2c(c1)OCO2)c1cc(-c2ccncc2)nc2ccccc12	1	7	1	17
N#CC1(NC(=O)CSc2nc3ccccc3s2)CCCCC1	98*	4	/	/
CC(=O)N1CCN(c2ccc(NCc3cccs3)cc2)CC1	99*	1	/	/
Cc1c(C(=O)N2CCN(CC(=O)Nc3ccccc3Cl)CC2)oc2ccc(Br)cc12	/	5	/	/
Cc1cc(NC(=O)CSc2sc3c(O)cc(=O)[nH]c3c2C#N)ccc1Br	99*	319	-1	14
O=C(N/N=C/c1ccccc1F)c1ccccc1OCc1ccccc1	-7	-3	1	17
CCC1CC(C(=O)Nc2ccccc2)C(=O)O1 (stereo unspecified)	-4	301*	0	20
CCOC(=O)CSc1nc2ccc(NC(C)=O)cc2s1	34	-26	1	28
S=c1[nH]nc(C2CCCCC2)n1/N=C/C=C/c1ccccc1	68	228	0	-92*
CCOC(=O)c1ccc(S(=O)(=O)N2CCN(C(=O)C3CSC4(C)CCC(=O)N34)CC2)cc1 (stereo unspecified)	-6	13	/	/
CCCCNC(=O)CSc1nc(O)c(Cc2ccc(OC)cc2)c(=O)[nH]1	/	-7	-1	14
S=c1[nH]nc(CSCc2ccccc2Cl)n1-c1ccccc1	94*	167	0	6
Nc1ncc2c(n1)-c1ccoc1CC2	89*	366	0	10
COc1ccc(NC(=O)CSc2nc(O)cc(=O)n2-c2ccccc2OC)cc1	98*	4	0	57
N#CCc1nn(Cc2ccc(F)cc2)c(=O)c2ccccc12	-10	6	1	7
C/C(=N\NC(=O)C(c1ccccc1)c1ccccc1)c1ccccn1	/	-9	0	-3
O=C(CCc1ccncc1)N1CCCC(Nc2ccc(F)c(F)c2)C1 (stereo unspecified)	95*	-3	0	-4
O=C(Cn1cc(CNC(=O)C2CCCCC2)nn1)Nc1cc(C(F)(F)F)ccc1Cl	2	-11	/	/
Cc1cccc(CNC(=O)C2CCC(=O)N(CCc3cccc(F)c3)C2)n1 (stereo unspecified)	/	/	-2	7
Cc1ccc(C(=O)Nn2cnnc2)cc1Cl	81*	-3	-18	19
CC1CCCCN1C(=O)c1ccc(Br)o1 (stereo unspecified)	-3	-15	0	3
C[C@@H]1O[C@@H](OC[C@H]2O[C@@H](Oc3c(-c4ccc(O)c(O)c4)oc4cc(O)cc(O)c4c3=O)[C@H](O)[C@@H](O)[C@@H]2O)[C@H](O)[C@H](O)[C@H]1O	99*	-4	0	-8
CCOc1ccc(CNC(=O)CCC(=O)N2Cc3ccccc3Oc3ncccc32)cc1	-16	-11	0	17
SMILES	ALR H2O2 inh	Mot1-301 SUMO	HIF activator	AI-2 QS modul
Cc1occc1C(=O)Nc1ccc2c(c1)OCCO2	-2	-33	1	?
Cc1ccc(NC(=O)CSc2nc3sc(C)cc3c(=O)n2C)cc1	7	12	-1	21
Cc1cc(C)c2nc(-c3ccncc3)cc(C(=O)N3CCN(Cc4ccccc4Cl)CC3)c2c1	-4	4	0	19
N#Cc1ccc(OCC(=O)NCC(c2cccs2)N2CCOCC2)cc1 (stereo unspecified)	-1	0	0	13
O=C(OC1CCCCC1=O)c1cc(Cl)ccc1[N+](=O)[O-] (stereo unspecified)	91*	-7	0	37
COc1ccc(/C=N/NC(=O)c2[nH]c3ccc(Cl)cc3c2-c2ccccc2)c(C(=O)O)c1OC	98*	-8	-2	18
Cc1cccc(-n2c(C)n[nH]c2=S)c1C	77*	21	-1	9
CCOc1ccc(CN2CCN(Cc3cccn3-c3cccnc3)CC2CCO)cc1 (stereo unspecified)	1	6	-1	30
COc1ccccc1OS(=O)(=O)c1ccc(NC(C)=O)cc1	/	1	1	42
Cc1noc(C)c1NC(=O)N(C)C[C@H]1Oc2ccc(NC(=O)Nc3ccc4c(c3)OCO4)cc2C(=O)N([C@H](C)CO)C[C@@H]1C	-4	15	/	/
O=C(CCN1C(=O)/C(=C/c2ccccc2F)SC1=S)NC1C=CS(=O)(=O)C1 (stereo unspecified)	-6	84	0	2
COc1cnc(-c2ccccn2)nc1N(C)C	-13	-7	78*	21
O=C(O)/C=C\C(=O)Nc1ccc(N2CCN(c3ccc(Cl)c(Cl)c3)CC2)cc1	16	136	0	18
CC1=Nc2ccccc2N=C(N)C1c1ccccc1 (stereo unspecified)	96*	1	2	27
C(=N\Nc1ccccn1)/c1c[nH]c2ccccc12	99*	-7	3	14
CC(C)(C)NC(=O)C(c1ccc(F)cc1)N(C(=O)CCC(=O)Nc1ccccn1)C1CCCC1 (stereo unspecified)	-2	-10	0	14
Cc1ccc(Nc2c([N+](=O)[O-])c(=O)oc3ccccc23)cc1	-3	-9	0	5
S=C(NCC1CCCO1)Nc1ccc(Nc2ccccc2)cc1 (stereo unspecified)	99*	-14	0	10
Cn1ccnc1SC(=O)N1c2ccccc2Sc2ccccc21	99*	-12	0	18
COc1ccc(-c2c(NC(=O)c3ccco3)oc3ccccc3c2=O)cc1OC	1	-10	0	22
CC(C)C(=O)NC(c1cccc([N+](=O)[O-])c1)c1ccc2cccnc2c1O (stereo unspecified)	3	13	95*	-37
CC(C)C1C(c2ccccc2)N(C)C(c2ccccc2)CC1(O)c1ccccc1 (stereo unspecified)	-19	379*	0	31
O=C(O)c1ccc(/C=N/n2cc(-c3ccccc3)[nH]c2=S)cc1	99*	0	0	13
COc1cccc(/C=C2/C(=O)NN(c3ccc(F)cc3)C2=O)c1	?	26	-1	-2
COc1ccc(NC(=O)CSCC(=O)NCCc2ccccn2)cc1	98*	-15	0	17
O=S(=O)(c1ccc(Cl)c(NC(=S)Nc2ccccc2N2CCOCC2)c1)N1CCOCC1	98*	-20	0	-3
CCn1c(CCCNC(=O)c2cccs2)nc2ccccc21	98*	-12	0	8
